Laboratory results taken from PubChem BioAssay AID1159580 (chemical genetic matrix, 2015).
Values joined by “and” are separate entries in the source; they are usually repeats but may differ in a detail not shown here. Equal entries are not always repeated. In all, about 5,500 compounds went through this assay and about 2,000 (36%) were called active. About 18% were inconclusive and are not listed. Cut-off read from the data, not from the text of the source: active = normalized growth mostly below about 0.91 (no sharp cut-off); inconclusive = no clear call, values can overlap the other calls; inactive = mostly above about 0.92. Some of the results follow.

Test: chemical genetic growth profiling, strain panel (AID 1159580);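 note: tested at 20 µM; growth read once vehicle control cultures reached saturation at 30 °C; 1 = growth at the plate median or of vehicle wells; lower values mean less growth of the strain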
Conditions: S. cerevisiae deletion strains, growth OD
[1] = locus YAL013W, strain DEP1, hits give low values
[2] = locus YJR075W, strain HOC1, hits give low values
[3] = locus YMR307W, strain GAS1, hits give low values
[4] = locus YNL322C, strain KRE1, hits give low values

Measured: normalized growth

CNC[C@@H](O)c1ccc(O)c(O)c1
inactive: [1] 0.993 | locus YAL021C, strain ccr4, hits give low values 1 | locus YAL026C, strain drs2, hits give low values 0.984 | locus YAL030W, strain snc1, hits give low values 1 | locus YBL061C, strain skt5, hits give low values 1 | locus YBR009C, strain hhf1, hits give low values 0.997 | locus YBR021W, strain FUR4, hits give low values 1.02 | locus YBR023C, strain chs3, hits give low values 1.01 | locus YBR171W, strain sec66, hits give low values 1 | locus YBR229C, strain ROT2, hits give low values 0.96 | locus YBR231C, strain swc5, hits give low values 0.991 | locus YBR279W, strain paf1, hits give low values 1 | locus YCL011C, strain gbp2, hits give low values 1.02 | locus YCL016C, strain dcc1, hits give low values 1.02 | locus YCL029C, strain bik1, hits give low values 0.984 | locus YCL061C, strain MRC1, hits give low values 1.01 | locus YCL069W, strain vba3, hits give low values 1.01 | locus YCR088W, strain abp1, hits give low values 1.01 | locus YDL005C, strain med2, hits give low values 0.997 | locus YDL035C, strain GPR1, hits give low values 0.981 | locus YDL040C, strain nat1, hits give low values 1 | locus YDL074C, strain BRE1, hits give low values 0.984 | locus YDL101C, strain DUN1, hits give low values 0.986 | locus YDL185W, strain tfp1, hits give low values 0.966 | locus YDL192W, strain arf1, hits give low values 0.979 | locus YDR001C, strain nth1, hits give low values 1.01 | locus YDR069C, strain doa4, hits give low values 0.989 | locus YDR101C, strain arx1, hits give low values 0.982 | locus YDR137W, strain rgp1, hits give low values 1.03 | locus YDR159W, strain sac3, hits give low values 1 | locus YDR162C, strain NBP2, hits give low values 0.977 | locus YDR195W, strain ref2 0.989 | locus YDR297W, strain sur2, hits give low values 0.995 | locus YDR318W, strain mcm21, hits give low values 0.983 | locus YDR334W, strain swr1, hits give low values 0.993 | locus YDR335W, strain msn5, hits give low values 1 | locus YDR388W, hits give low values 0.99 | locus YDR392W, strain spt3, hits give low values 0.93 | locus YDR502C, strain sam2, hits give low values 0.996 | locus YEL003W, strain gim4, hits give low values 1 | locus YEL037C, strain rad23, hits give low values 1 | locus YEL061C, strain CIN8 (second series), hits give low values 1.01 | locus YEL061C, strain CIN8, hits give low values 0.978 | locus YER015W, strain faa2, hits give low values 1.01 | locus YER016W, strain bim1, hits give low values 1.01 | locus YER110C, hits give low values 0.984 | locus YER111C, strain swi4, hits give low values 1.02 | locus YER155C, strain BEM2 (second series), hits give low values 0.988 | locus YER155C, strain BEM2, hits give low values 1 | locus YER167W, strain BCK2, hits give low values 1.01 | locus YFR010W, strain ubp6, hits give low values 0.993 | locus YGL078C, strain dbp3, hits give low values 0.993 | locus YGL086W, strain mad1, hits give low values 0.977 | locus YGL167C, strain pmr1, hits give low values 1 | locus YGL173C, strain kem1, hits give low values 1 | locus YGL227W, strain vid30, hits give low values 1 | locus YGL240W, strain doc1, hits give low values 0.989 | locus YGL248W, strain PDE1, hits give low values 1 | locus YGL253W, strain hxk2, hits give low values 1.01 | locus YGR135W, strain pre9, hits give low values 1.04 | locus YGR229C, strain SMI1, hits give low values 0.99 | locus YGR252W, strain gcn5, hits give low values 1.02 | locus YHR013C, strain ard1, hits give low values 1.04 | locus YHR027C, strain rpn1, hits give low values 1.01 | locus YHR030C, strain SLT2, hits give low values 0.999 and 1.05 | locus YHR079C, strain IRE1 (second series), hits give low values 0.951 | locus YHR079C, strain IRE1, hits give low values 1.04 | locus YHR094C, strain hxt1, hits give low values 0.977 | locus YHR129C, strain ARP1, hits give low values 0.999 | locus YHR142W, strain chs7, hits give low values 1.02 | locus YHR200W, strain rpn10, hits give low values 0.97 | locus YIL066C, strain RNR3, hits give low values 0.986 | locus YIL073C, strain SPO22, hits give low values 1.02 | locus YIL125W, strain kgd1, hits give low values 0.983 | locus YIR030C, strain dcg1, hits give low values 0.999 | locus YJL092W, strain hpr5, hits give low values 1.01 | locus YJL095W, strain BCK1 (second series), hits give low values 1.01 | locus YJL095W, strain BCK1, hits give low values 1.03 and 1.07 | locus YJL115W, strain asf1, hits give low values 0.996 | locus YJL129C, strain trk1, hits give low values 1 | locus YJL134W, strain LCB3, hits give low values 0.993 | locus YJL154C, strain vps35, hits give low values 1 | locus YJL164C, strain tpk1, hits give low values 0.995 | locus YJL166W, strain qcr8, hits give low values 1.01 | locus YJL168C, strain set2, hits give low values 0.987 | locus YJL187C, strain SWE1 (second series), hits give low values 0.981 | locus YJL187C, strain SWE1, hits give low values 1 | locus YJR043C, strain POL32, hits give low values 0.978 | locus YJR066W, strain TOR1, hits give low values 0.985 | [2] 0.994 | locus YKL009W, strain mrt4, hits give low values 0.986 | locus YKL068W, hits give low values 0.977 | locus YKL085W, strain MDH1 (second series), hits give low values 0.996 | locus YKL085W, strain MDH1, hits give low values 0.996 | locus YKL160W, strain elf1, hits give low values 1.03 | locus YKR001C, strain vps1, hits give low values 0.982 | locus YKR026C, strain gcn3, hits give low values 1 | locus YKR091W, strain srl3, hits give low values 1.01 | locus YLL001W, strain dnm1, hits give low values 1.01 | locus YLL026W, hits give low values 1 | locus YLL041C, strain sdh2, hits give low values 1 | locus YLR027C, strain aat2, hits give low values 1 | locus YLR039C, strain RIC1, hits give low values 1.03 | locus YLR058C, strain SHM2, hits give low values 0.984 | locus YLR102C, strain apc9, hits give low values 0.968 | locus YLR113W, strain HOG1, hits give low values 1.08 | locus YLR221C, strain rsa3, hits give low values 1.02 | locus YLR258W, strain gsy2, hits give low values 1.02 | locus YLR262C, strain YPT6 (second series), hits give low values 1 | locus YLR262C, strain YPT6, hits give low values 0.947 | locus YLR268W, strain sec22, hits give low values 0.972 | locus YLR320W, strain mms22, hits give low values 1.03 | locus YLR330W, strain CHS5, hits give low values 0.992 | locus YLR342W, strain FKS1 (second series), hits give low values 0.999 | locus YLR342W, strain FKS1, hits give low values 1.01 | locus YLR357W, strain rsc2, hits give low values 0.957 | locus YLR370C, strain arc18, hits give low values 1.01 | locus YLR371W, strain rom2, hits give low values 0.983 | locus YLR384C, strain iki3, hits give low values 0.999 | locus YLR418C, strain cdc73, hits give low values 0.996 | locus YML016C, strain PPZ1, hits give low values 0.994 | locus YML032C, strain rad52, hits give low values 0.997 | locus YML120C, strain ndi1, hits give low values 1.03 | locus YML124C, strain tub3, hits give low values 0.983 | locus YMR058W, strain fet3, hits give low values 1 | locus YMR078C, strain ctf18, hits give low values 0.99 | locus YMR125W, strain sto1, hits give low values 0.991 | locus YMR129W, hits give low values 1.01 | locus YMR205C, strain PFK2, hits give low values 1.04 | locus YMR223W, strain ubp8, hits give low values 1.02 | locus YMR231W, strain pep5, hits give low values 0.999 | locus YMR263W, strain SAP30, hits give low values 0.995 | [3] 1.05 | locus YNL067W, strain RPL9B, hits give low values 0.992 | locus YNL071W, strain lat1, hits give low values 1.02 | locus YNL153C, strain GIM3, hits give low values 0.993 | locus YNL183C, strain NPR1, hits give low values 0.99 | locus YNL209W, strain ssb2, hits give low values 1 | locus YNL233W, strain BNI4, hits give low values 0.999 | locus YNL248C, strain rpa49, hits give low values 1.02 | locus YNL250W, strain rad50, hits give low values 0.96 | locus YNL271C, strain bni1, hits give low values 0.988 | locus YNL298W, strain CLA4, hits give low values 0.979 | locus YNL307C, strain MCK1, hits give low values 0.905 | locus YNL322C, strain KRE1 (second series), hits give low values 1.02 | [4] 1 | locus YNR049C, strain mso1, hits give low values 1 | locus YNR052C, strain pop2, hits give low values 0.984 | locus YOL012C, strain htz1 0.8 | locus YOL147C, strain pex11, hits give low values 0.989 | locus YOR001W, strain rrp6, hits give low values 1.01 | locus YOR061W, strain CKA2, hits give low values 0.967 | locus YOR069W, strain VPS5, hits give low values 0.991 | locus YOR070C, strain gyp1, hits give low values 1 | locus YOR080W, strain dia2, hits give low values 0.997 | locus YOR083W, strain WHI5, hits give low values 1.03 | locus YOR106W, strain vam3, hits give low values 1.02 | locus YOR136W, strain idh2, hits give low values 0.965 | locus YOR144C, strain elg1, hits give low values 0.986 | locus YOR184W, strain ser1, hits give low values 0.982 | locus YOR231W, strain MKK1, hits give low values 1.07 | locus YOR265W, strain rbl2, hits give low values 1 | locus YOR270C, strain vph1, hits give low values 1.05 | locus YOR290C, strain snf2, hits give low values 0.955 | locus YOR316C, strain cot1, hits give low values 0.966 | locus YPL051W, strain arl3, hits give low values 0.998 | locus YPL055C, strain LGE1, hits give low values 1.02 | locus YPL078C, strain atp4, hits give low values 1.01 | locus YPL106C, strain sse1, hits give low values 0.984 | locus YPL240C, strain hsp82, hits give low values 1.01 | locus YPL256C, strain CLN2, hits give low values 1.03 | locus YPR119W, strain clb2, hits give low values 0.968 | locus YPR141C, strain kar3, hits give low values 0.975 | locus YPR163C, strain tif3, hits give low values 0.986 | locus YPR167C, strain met16, hits give low values 0.989 | strain wtn01, hits give low values 1

CC(C)NC[C@@H](O)c1ccc(O)c(O)c1
inactive: [1] 0.974 | locus YAL040C, strain CLN3, hits give low values 1.03 | locus YCL061C, strain MRC1 (second series), hits give low values 0.996 | locus YDR150W, strain NUM1, hits give low values 1 | locus YDR363W, strain ESC2, hits give low values 1 | locus YER002W, strain NOP16, hits give low values 0.984 | locus YGR078C, strain PAC10, hits give low values 0.99 | locus YNL175C, strain NOP13, hits give low values 0.984 | locus YNL197C, strain WHI3, hits give low values 0.985 | locus YNL224C, strain SQS1, hits give low values 0.997 | [4] 1.01 | locus YOR083W, strain WHI5 (second series), hits give low values 1.04 | locus YPL241C, strain CIN2, hits give low values 0.998
active: [2] 1.12 [resistant] | [3] 1.1 [resistant]
